This note sets out measurements from PubChem BioAssay (Tox21).

Values without a mark were called inactive. Results filed as inconclusive are left out. The source made the active and inactive calls. Unless noted, calls come from the whole dose curve; as a rule, active = well fitted curve in the direction sought with a large enough effect in the repeat runs; inconclusive = weak or mixed curves; inactive = no such curve, though single readings can be large; an effect the other way counts as inactive or inconclusive.

In assay [1] the target is Thyrotropin receptor (Homo sapiens) (UniProt P16473). Put plainly: qHTS assay to identify small molecule antagonists of the thyroid stimulating hormone receptor (TSHR) signaling pathway (AID 1259385; calls by dose curve; note: nearly all actives have a fitted effect of over 20% in size; note: potency is the fitted concentration of half-maximal effect). The method in brief:
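TSHR-HEK293 cells were plated and held 18 h at 37C/5% CO2, then given compound plus Ro20-1724 and stimulated with TSH at 1.5 ng/mL final. After 30 min at room temperature, cAMP was detected with cAMP-d2/anti-cAMP-cryptate (1 h) by fluorescence.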

Assay [2] can be described thus: qHTS assay to identify small molecule agonists of the estrogen receptor alpha (ER-alpha) signaling pathway in the presence of an antagonist - cell viability counter screen (AID 1259386).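 Note: cells exposed to compounds for 22 h at 37 °C before the viability read; nearly all actives have a fitted effect of over 30% in size.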 Note: potency is the fitted concentration of half-maximal effect. In short, it runs like this:
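ICI-182,780 at 10.0nM final accompanies the compound titration (15 concentrations, 22hr, 37C) on VM7Luc4E2 cells. The CellTiter-Fluor fluorescence readout runs in the same wells as the luciferase assay.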

Assay [3] has as its target Progesterone receptor (Homo sapiens) (UniProt P06401). Put plainly: qHTS assay to identify small molecule agonists of the progesterone receptor (PR) signaling pathway (AID 1346784; calls by dose curve; note: nearly all actives have a fitted effect of over 30% in size; note: potency is the fitted concentration of half-maximal effect). In short, it runs like this:
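Agonist qHTS: compounds pinned onto 3,000 PR-UAS-bla HEK 293T cells per well in charcoal-stripped serum medium, 16hr at 37C, then beta-lactamase activity measured by LiveBLAzer FRET fluorescence after 2 hours at room temperature.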

Assay [4] is described as follows: qHTS assay to identify small molecule antagonists of the TGF-beta/Smad signaling pathway - cell viability counter screen (AID 1346824). Note: nearly all actives have a fitted effect of over 50% in size. The method in brief:
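SBE-bla HEK 293T cells were plated overnight at 37 C, then given compounds in DMSO plus TGF-beta1 (added as 0.25 ng/mL solution) for 5 hr. After the bla read, CellTiter-Glo was added to the same wells and luminescence read after 30 min at room temperature.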

Assay [5] is described as follows: qHTS assay to identify small molecule agonists of the TGF-beta/Smad signaling pathway - cell viability counter screen (AID 1346829). Note: top concentration of the series differs between compounds; nearly all actives have a fitted effect of over 45% in size. The method in brief:
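Here the cytotoxicity of library compounds is measured in SBE-bla HEK 293T cells treated for 5 hr, using CellTiter-Glo added to wells already read for the beta-lactamase reporter.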
On the technique in general: qHTS replaces the single test concentration by a dilution series.

The nature of assay [6]: qHTS assay to identify small molecule agonists of the TGF-beta/Smad signaling pathway (AID 1346859; active = well fitted activation curve with a large enough effect in the signal ratio in the repeat runs, not every such curve was filed as active; the % refers to the signal ratio; note: potency is the fitted concentration of half-maximal effect; for activation: series mostly up to about 77 µM). In short, it runs like this: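 Fluorescence (ex 405 nm; em 460 and 530 nm) was read 2 h after LiveBLAzer FRET substrate at RT. The preceding compound treatment of overnight-plated SBE-bla HEK293T cells lasted 5 h at 37 C.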
Assay [7] addresses Thyrotropin-releasing hormone receptor (Homo sapiens) (UniProt P34981). The experiment in a line: qHTS assay to identify small molecule antagonists of the thyrotropin-releasing hormone receptor (TRHR) signaling pathway (AID 1346877; active = well fitted inhibition curve with a large enough effect in the repeat runs, not every such curve was filed as active; note: series mostly up to about 51 µM). In short, it runs like this: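 Screening used HEK293 cells engineered with TRHR, with a brief 5 min room-temperature compound exposure preceding addition of TRH to 1 nM. The read-out was kinetic calcium-dye fluorescence, concentration-response from 15 doses in triplicate.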

Assay [8] shares this target. Put plainly: qHTS assay to identify small molecule agonists of the thyrotropin-releasing hormone receptor (TRHR) signaling pathway (AID 1346891; calls by dose curve; note: series mostly up to about 58 µM). The method in brief:
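Agonist-mode intracellular calcium readout: kinetic fluorescence over 3 min at 1 s intervals after compound addition to TRHR-HEK293 cells (18 h seeded, 2 h dye-loaded at 37 C). Fifteen concentrations, triplicates.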

Assay [9] is described as follows: Human pregnane X receptor (PXR) small molecule agonists, qHTS cell viability counter screen (AID 1346977). Note: nearly all actives have a fitted effect of over 50% in size. Note: potency is the fitted concentration of half-maximal effect. In short, it runs like this: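 Same-well viability read: CellTiter-Fluor added after 23 hr compound exposure, fluorescence measured 1 hr later. Cells were PXR-Luc HepG2 seeded at 2,000/well in 5% charcoal-stripped FBS medium, rested 5 hr before dosing at 37 C.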

Assay [10] is described as follows: Caspase-3/7 induction in HepG2 cells by small molecules, qHTS assay (AID 1346978). Note: nearly all actives have a fitted effect of over 15% in size. In short, it runs like this: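 Wild-type HepG2 cells (2,000/well) were settled 5 h at 37 C, 5% CO2, then exposed to compounds in DMSO for 17 h. Caspase-3/7 activity was read by luminescence 30 min after adding Caspase-Glo 3/7 reagent at room temperature.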
Assay [11] is described as follows: Caspase-3/7 induction in CHO-K1 cells by small molecules, qHTS assay (AID 1346980). Note: nearly all actives have a fitted effect of over 15% in size. In short, it runs like this:
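Wild-type cells were seeded at 1,500 per well and settled 5 hr at 37 C, 5% CO2, then exposed to DMSO-dissolved compounds for 17 hr. Caspase-Glo 3/7 reagent was added, and luminescence was read after 30min at room temperature.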

The nature of assay [12]: Caspase-3/7 induction in HepG2 cells by small molecules, qHTS cell viability counter screen (AID 1346981). Note: nearly all actives have a fitted effect of over 30% in size. Note: potency is the fitted concentration of half-maximal effect. In short, it runs like this:
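Multiplexed with the caspase-3/7 assay: HepG2 cells, 16 hr compound treatment, CellTiter-Fluor viability detection by fluorescence.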

For assay [13], the target named is Nuclear receptor subfamily 1 group I member 2 (Homo sapiens) (UniProt O75469). Put plainly: Human pregnane X receptor (PXR) small molecule agonists, qHTS assay (AID 1346982). Note: nearly all actives have a fitted effect of over 35% in size. Note: potency is the fitted concentration of half-maximal effect. In short, it runs like this: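 We seeded PXR-Luc HepG2 cells in assay medium containing 5% charcoal-stripped FBS, added compounds 5 hr later, incubated 24 hr, and read luminescence with ONE-Glo reagent.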

Assay [14] is described as follows: Caspase-3/7 induction in CHO-K1 cells by small molecules, qHTS cell viability counter screen (AID 1346979). Note: nearly all actives have a fitted effect of over 35% in size. Note: potency is the fitted concentration of half-maximal effect. In short, it runs like this:
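Cytotoxicity counter screen: CellTiter-Fluor added to compound-treated wild-type CHO-K1 cells at 16 h (37C, 5% CO2), fluorescence measured 1 h later; same wells as caspase-3/7 measurement.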

Assay [15] has as its target Nuclear receptor subfamily 1 group I member 2 (Rattus norvegicus) (UniProt Q9R1A7). Put plainly: Rat pregnane X receptor (rPXR) activation by small molecules, qHTS assay (AID 1346983). Note: nearly all actives have a fitted effect of over 20% in size. The note with it: rPXR luciferase reporter cells, One-Glo luminescence, 24 h; max activation: active compounds read high. The method in brief:
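Cell-based rPXR luciferase reporter assay, 2,000 cells per well, rested 5hr at 37 C before compound addition in DMSO, then 24 hr at 37 C. One-Glo reagent was added and luminescence read after 30 min at room temperature.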

In assay [16] the target is Nuclear receptor subfamily 1 group I member 2 (Homo sapiens) (UniProt O75469). Put plainly: CYP3A4 induction through human pregnane X receptor (PXR) by small molecules, qHTS assay (AID 1346984). Note: nearly all actives have a fitted effect of over 40% in size. Note: potency is the fitted concentration of half-maximal effect. In short, it runs like this: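 qHTS, concentration-response format: HepG2 DPX-2 line, PXR/CYP3A4-luc. Exposure 24 h, 37C. Substrate Luciferin-IPA 3uM final, 3 h. Detection One-Glo, 30 min RT.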

Assay [17] has the same target. The experiment in a line: Human pregnane X receptor (PXR) activation by small molecules, qHTS assay (AID 1346985). Note: nearly all actives have a fitted effect of over 40% in size. Note: potency is the fitted concentration of half-maximal effect. The method in brief: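 DPX-2 cells (HepG2 co-transfected with a PXR response element and a CYP3A4-promoter luciferase construct) were seeded at 2,000 per well, rested 5 hr at 37C, then exposed to DMSO-dissolved compounds for 24 hr. Activation was read as luciferase luminescence.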

The target in assay [18] is Progesterone receptor (Homo sapiens) (UniProt P06401). The experiment in a line: qHTS assay to identify small molecule antagonists of the progesterone receptor (PR) signaling pathway (AID 1346795; active = well fitted inhibition curve with a large enough effect in the signal ratio in the repeat runs, not every such curve was filed as active; the % refers to the signal ratio). In short, it runs like this:
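Antagonist mode with agonist R5020 at 1 nM final and 16 hr incubation at 37C. Reporter was beta-lactamase driven by UAS in HEK293T (PR-UAS-bla), 2% charcoal-stripped serum; signal from LiveBLAzer FRET substrate, 2 hr at room temperature.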

A short description of assay [19]: qHTS assay to identify small molecule antagonists of the progesterone receptor (PR) signaling pathway - cell viability counter screen (AID 1346798). Note: series mostly up to about 92 µM; nearly all actives have a fitted effect of over 50% in size. The method in brief: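 Cytotoxicity read as CellTiter-Glo luminescence (30 min, room temperature) in the same wells as the beta-lactamase readout. HEK293T PR-UAS-bla cells in charcoal-stripped 2% FBS received compound and R5020, then 16 h at 37C, 5% CO2.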
% is set by controls: 0 for no effect and ±100 for the full control effect.

Chain of Progesterone receptor (Homo sapiens) (P06401 whole entry, looked up): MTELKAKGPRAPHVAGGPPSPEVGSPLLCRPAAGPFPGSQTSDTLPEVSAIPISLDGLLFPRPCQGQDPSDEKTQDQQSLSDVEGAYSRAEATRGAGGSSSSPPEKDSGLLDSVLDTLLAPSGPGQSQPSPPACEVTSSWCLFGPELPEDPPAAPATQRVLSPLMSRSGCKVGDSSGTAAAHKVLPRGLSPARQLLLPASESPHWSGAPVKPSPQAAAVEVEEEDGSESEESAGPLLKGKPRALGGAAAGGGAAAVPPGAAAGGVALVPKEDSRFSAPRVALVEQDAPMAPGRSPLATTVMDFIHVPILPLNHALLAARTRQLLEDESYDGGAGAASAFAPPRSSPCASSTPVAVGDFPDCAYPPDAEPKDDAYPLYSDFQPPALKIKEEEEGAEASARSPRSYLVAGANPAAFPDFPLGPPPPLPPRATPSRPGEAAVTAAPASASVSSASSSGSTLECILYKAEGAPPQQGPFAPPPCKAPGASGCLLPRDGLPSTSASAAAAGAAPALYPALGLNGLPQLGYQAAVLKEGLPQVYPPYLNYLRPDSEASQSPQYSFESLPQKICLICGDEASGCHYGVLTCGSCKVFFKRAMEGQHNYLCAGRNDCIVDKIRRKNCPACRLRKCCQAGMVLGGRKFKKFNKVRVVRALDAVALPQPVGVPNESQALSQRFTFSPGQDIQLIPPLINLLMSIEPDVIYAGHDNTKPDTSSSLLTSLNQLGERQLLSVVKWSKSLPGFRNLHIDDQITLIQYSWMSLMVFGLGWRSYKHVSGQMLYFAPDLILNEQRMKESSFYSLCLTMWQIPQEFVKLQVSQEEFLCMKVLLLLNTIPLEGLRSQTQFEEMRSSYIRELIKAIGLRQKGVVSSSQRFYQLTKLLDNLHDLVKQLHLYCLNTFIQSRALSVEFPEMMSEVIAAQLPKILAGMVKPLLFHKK
Chain of Nuclear receptor subfamily 1 group I member 2 (Homo sapiens) (O75469 whole entry, looked up): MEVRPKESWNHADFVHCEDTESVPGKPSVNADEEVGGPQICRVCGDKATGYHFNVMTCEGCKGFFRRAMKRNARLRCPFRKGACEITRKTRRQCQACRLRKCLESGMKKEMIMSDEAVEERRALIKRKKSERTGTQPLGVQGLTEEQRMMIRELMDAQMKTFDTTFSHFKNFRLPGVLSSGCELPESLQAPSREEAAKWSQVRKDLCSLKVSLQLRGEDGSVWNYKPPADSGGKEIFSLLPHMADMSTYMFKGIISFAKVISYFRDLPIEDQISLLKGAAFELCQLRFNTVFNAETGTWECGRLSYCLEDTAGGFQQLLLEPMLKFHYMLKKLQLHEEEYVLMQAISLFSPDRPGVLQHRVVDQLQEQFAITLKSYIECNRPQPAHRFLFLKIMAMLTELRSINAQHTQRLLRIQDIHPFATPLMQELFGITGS
Chain of Thyrotropin-releasing hormone receptor (Homo sapiens) (P34981 whole entry, looked up): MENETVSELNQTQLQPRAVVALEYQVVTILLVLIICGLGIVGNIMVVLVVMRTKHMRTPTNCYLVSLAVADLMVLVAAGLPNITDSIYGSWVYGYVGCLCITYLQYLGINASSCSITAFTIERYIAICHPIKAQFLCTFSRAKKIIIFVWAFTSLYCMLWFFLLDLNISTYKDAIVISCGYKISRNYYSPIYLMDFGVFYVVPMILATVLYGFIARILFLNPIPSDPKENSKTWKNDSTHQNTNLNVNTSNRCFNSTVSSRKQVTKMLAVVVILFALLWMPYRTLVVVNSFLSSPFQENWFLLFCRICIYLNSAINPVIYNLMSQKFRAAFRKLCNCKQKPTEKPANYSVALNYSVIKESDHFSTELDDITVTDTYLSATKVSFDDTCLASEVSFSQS
Chain of Thyrotropin receptor (Homo sapiens) (P16473 whole entry, looked up): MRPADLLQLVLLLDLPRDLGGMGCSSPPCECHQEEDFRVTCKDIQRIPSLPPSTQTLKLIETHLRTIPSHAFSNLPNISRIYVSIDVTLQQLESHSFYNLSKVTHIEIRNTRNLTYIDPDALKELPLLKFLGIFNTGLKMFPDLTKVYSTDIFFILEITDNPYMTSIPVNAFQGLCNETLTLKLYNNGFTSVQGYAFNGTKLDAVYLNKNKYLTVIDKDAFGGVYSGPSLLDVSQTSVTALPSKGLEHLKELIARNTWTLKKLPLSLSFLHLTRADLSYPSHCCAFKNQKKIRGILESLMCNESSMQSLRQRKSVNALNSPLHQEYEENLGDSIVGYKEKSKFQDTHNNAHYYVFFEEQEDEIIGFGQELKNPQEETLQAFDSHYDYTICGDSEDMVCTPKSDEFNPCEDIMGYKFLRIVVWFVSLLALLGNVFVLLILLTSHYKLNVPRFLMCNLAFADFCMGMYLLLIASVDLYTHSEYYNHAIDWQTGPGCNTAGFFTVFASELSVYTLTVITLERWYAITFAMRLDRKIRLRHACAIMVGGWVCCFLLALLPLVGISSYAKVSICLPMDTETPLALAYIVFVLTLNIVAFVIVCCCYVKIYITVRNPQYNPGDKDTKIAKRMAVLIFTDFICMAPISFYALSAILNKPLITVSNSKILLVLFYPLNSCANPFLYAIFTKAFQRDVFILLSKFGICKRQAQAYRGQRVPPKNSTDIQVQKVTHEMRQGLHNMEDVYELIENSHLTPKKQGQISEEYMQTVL
Chain of Nuclear receptor subfamily 1 group I member 2 (Rattus norvegicus) (Q9R1A7 whole entry, looked up): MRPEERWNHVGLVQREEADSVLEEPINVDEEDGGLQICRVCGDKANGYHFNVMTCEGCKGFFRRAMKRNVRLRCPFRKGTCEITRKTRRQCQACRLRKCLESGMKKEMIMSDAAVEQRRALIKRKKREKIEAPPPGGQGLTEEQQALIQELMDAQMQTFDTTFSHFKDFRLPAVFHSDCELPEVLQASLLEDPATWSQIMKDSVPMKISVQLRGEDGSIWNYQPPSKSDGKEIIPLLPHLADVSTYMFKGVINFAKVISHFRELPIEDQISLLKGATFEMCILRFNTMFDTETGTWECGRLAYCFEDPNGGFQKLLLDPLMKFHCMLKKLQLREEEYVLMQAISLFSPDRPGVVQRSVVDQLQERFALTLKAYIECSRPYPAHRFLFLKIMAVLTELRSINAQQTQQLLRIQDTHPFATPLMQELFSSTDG

Turning to `C/C=C\C/C=C/CCCCCCCCOC(C)=O`, the Potency entry in assay [1], in assay [2], in [3], in assay [4], in assay [5] and in assay [6] was “inactive” in each case. In addition, the Potency entry in [8], in assay [9], in [10], in assay [11] and in assay [12] was “inactive” throughout. In addition, the outcome in [7] was inactive. Moreover, in assay [13], the Potency is 61.1 µM (active).

Consider `CN(C)CCC=C1c2ccccc2C=Cc2ccccc21`, for which the figures for the Potency in assay [1], in assay [9] and in assay [16] were 29.8 µM (active), 13.3 µM (active) and 31.6 µM (active), respectively. For the same compound, the Potency result in assay [2], in assay [3], in [4], in assay [6], in assay [8] and in [10] was “inactive” each time. The Potency entry in assay [14], in assay [11], in assay [12] and in [13] was “inactive” each time. In addition, in assay [7], the compound was classed as inactive. Further, the max activation in [15] was 0.747%.

As to `OC[C@H]1O[C@@H](n2cnc3c(=S)nc[nH]c32)[C@H](O)[C@@H]1O`, the Potency result in assay [1], in assay [2], in assay [3], in [6], in [8] and in assay [10] was “inactive” in each case. Further, the Potency entry in assay [14], in assay [12], in assay [16] and in assay [17] was “inactive” throughout. The call in assay [7] was inactive. For the same compound, the Potency in assay [13] was 11.9 µM (active). The max activation in assay [15] was -1.15%.

With `O=C=Nc1cccc(C(F)(F)F)c1`, the Potency result in assay [1], in assay [2], in assay [18], in [19], in [4] and in [6] was “inactive” each time. Further, the Potency entry in [8], in assay [10], in assay [11] and in assay [12] was “inactive” throughout. Further, in assay [7], the result was inactive.

On to `CN1C(=O)c2ccccc2C1=O`, for which the Potency entry in assay [1], in assay [2], in assay [4], in assay [5], in [6] and in assay [8] was “inactive” each time. For the same compound, the Potency result in assay [9], in assay [10], in assay [12] and in assay [13] was “inactive” each time. For the same compound, the Potency in assay [3] is 1.09 µM (active). Besides, the compound was classed as inactive in assay [7].

With `O=c1cc(-c2ccccc2)oc2cc(O)cc(O)c12`, the Potency entry in assay [1], in assay [4], in assay [5] and in assay [10] was “inactive” throughout. The Potency was 48.6 µM (active) in assay [2]; 54.5 µM (active) in [9]; 61.1 µM (active) in assay [14]; 54.5 µM (active) in [12]; 48.6 µM (active) in assay [13].

In the case of `CCCCCCCCC(CCCCCC)C(=O)O` (configuration not stated), the Potency result in assay [1], in assay [2], in assay [3], in assay [4], in [6] and in assay [8] was “inactive” in each case. The Potency result in [10], in assay [14], in assay [11], in assay [12] and in [13] was “inactive” each time. The call in assay [7] was inactive.

`CC[C@]1(O)C[C@H]2CN(CCc3c([nH]c4ccccc34)[C@@](C(=O)OC)(c3cc4c(cc3OC)N(C=O)[C@H]3[C@@](O)(C(=O)OC)[C@H](OC(C)=O)[C@]5(CC)C=CCN6CC[C@]43[C@@H]65)C2)C1`: the Potency result in [1], in assay [2], in [3], in [4], in assay [5] and in [6] was “inactive” throughout. The Potency result in assay [8], in [10] and in [11] was “inactive” in each case. Moreover, in assay [7], the outcome was inactive. In addition, the Potency in [17] was 8.91 µM (active).

For `COC(=O)c1nc(Cl)c(Cl)nc1N`, the Potency result in assay [1], in [2], in assay [4], in [5], in assay [8] and in assay [10] was “inactive” each time. Besides, the Potency result in [11] is “inactive”. The Potency was 23.9 µM (active) in assay [6], 8.41 µM (active) in [14] and 10.6 µM (active) in assay [13]. Further, the outcome in assay [7] was inactive.
